Assay results from PubChem BioAssay AID1347417 (National Center for Advancing Translational Sciences (NCATS), 2020).
Among all 120,000 compounds or so, about 5,300 (4.4%) were called active. Another 22% or so got no clear call; they are omitted. Calls follow the shape of the dose curve; as a rule, active = well fitted inhibition curve with a large enough effect; inconclusive = small, poorly fitted or top-dose-only effect; inactive = no such curve, though single readings can be large or run the other way. Many of the other results were omitted from the sample, so actives are more common in it than they were.

assay: qHTS Primary assay for Inhibitors of Plasmodium falciparum Dd2 growth in vitro; also: nearly all actives have a fitted effect of over 65% in size;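 as to activity, negative = inhibition: plate controls were DMSO vehicle for no effect and reference drug for full effect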; details: P. falciparum Dd2 growth, SYBR Green, 72 h; series mostly up to 28.9 µM; activity, negative = inhibition: at the top concentration
Method in brief: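 Infected erythrocytes (Dd2, 0.3% parasitemia, 2.5% hematocrit final) are added to compound in RPMI-1640/Albumax II medium, grown 72 h at 37C in low oxygen, then lysed with saponin/Triton-X containing SYBR Green and read by fluorescence.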
Potency is read from the fitted curve at half-maximal effect.

| SMILES | activity, negative = inhibition | outcome | Potency |
| --- | --- | --- | --- |
| CCC(O)c1cc2n(n1)CCN(C(=O)c1cnc(C)nc1-c1ccccc1)C2 (stereo unspecified) | 6.35% (inactive) |  |  |
| CCCS(=O)(=O)N1CCC2(CC1)C(OC)C(=O)N2CC1CC1 (stereo unspecified) | 7.35% (inactive) |  |  |
| CCOC(=O)N1CCc2c(sc3c2C(=O)NC(c2ccccc2F)N3)C1 (stereo unspecified) | -16.9% (inactive) |  |  |
| COc1ccc(-n2c(=O)c3ccccc3n(Cc3ccccc3Cl)c2=O)cc1 | 10.2% (inactive) |  |  |
| O=C(COc1ccccc1)N[C@H]1[C@H](O)[C@H](O)C[C@@H]1c1ccc(C(F)(F)F)cc1 | -10.6% [at 44.1 µM] (inactive) |  |  |
| Cc1ccc(-c2nnc(C3CN(C(=O)c4cc(C)cc(C)c4)CC34CCOCC4)o2)cc1 (stereo unspecified) | -5.46% (inactive) |  |  |
| Cc1cc(C[C@@H]2COC[C@@H]2NC(=O)c2ccc3nc(C)[nH]c3c2)on1 |  | inactive |  |
| CCCn1c2ccccc2c2cnn(CC(=O)NCC3CCN(Cc4ccc(C)cc4)CC3)c(=O)c21 | -18.4% (inactive) |  |  |
| COc1ccc(-c2nc(C(C)C)nc3c2CCN([S+](=O)([O-])c2cccc(C(F)(F)F)c2)CC3)cc1 |  |  | 7.08 µM (active) |
| COc1cccc(C(=O)c2sc3nc(-c4ccccc4)cc(C(F)(F)F)c3c2N)c1 | -9.26% (inactive) |  |  |
| COc1ccc(C(=O)NC2CCN(c3cc(-c4cccs4)[nH]n3)C2)cc1F (stereo unspecified) | -11.2% (inactive) |  |  |
| COc1ccc(N2C(=O)CSC23CCN(C(=O)c2ccc(C)cc2)CC3)cc1 | -11.5% (inactive) |  |  |
| CC1=C[C@@H](CNC(C)C)[C@H](C(C)C)C[C@H]1Cc1nnc(-c2ccc(N(C)C)cc2)o1 |  |  | 3.55 µM (active) |
| CCN1c2cc(C(=O)NC3CCN(Cc4ccccc4)CC3)ccc2C(=O)N2CCCCC21 (stereo unspecified) |  |  | 7.94 µM (active) |
| Cc1ccc(Cn2c(=O)n(CCCC(=O)NCc3ccccc3Cl)c(=O)c3ccccc32)cc1 |  | inactive |  |
| CCOc1ccc(-c2cc(C)n3nc(C(=O)Nc4ccc(C)c(C)c4)cc3n2)cc1 | -17.2% (inactive) |  |  |
| Cc1ccccc1CN1CCC(N2CCCC(C(=O)NC3CC3)C2)CC1 (stereo unspecified) | -22.1% (inactive) |  |  |
| O=C1CC(c2ccccc2)N(C(=O)CNC(=O)NCc2ccc(F)cc2)CCCCCN1 (stereo unspecified) | 24.2% (inactive) |  |  |
| Cn1nnnc1SCCNCc1ccc(Cl)c(Cl)c1 | -4.54% (inactive) |  |  |
| CCOc1ccc(NC(=O)CN2CCN(CC(=O)Nc3ccc(OC)cc3)CC2)cc1 | -24.3% (inactive) |  |  |
| O=C(NC1CCCC1)N1CC2CC(C1)[C@H]1CCCC(=O)N1C2 (stereo partly specified) | 6.81% (inactive) |  |  |
| O=C(CSc1nccn1C1CCCC1)Nc1cc(C(F)(F)F)ccc1Cl |  |  | 11.2 µM (active) |
| O=C(Nc1cccnc1)N[C@@H]1C[C@H](CO)[C@@H](O)[C@H]1O | 15.7% [at 44.1 µM] (inactive) |  |  |

| SMILES | activity, negative = inhibition | outcome | Potency |
| --- | --- | --- | --- |
| COc1cc(NC(=O)NCC2CCN(Cc3ccc(C)cc3)CC2)cc(OC)c1OC | -19.3% (inactive) |  |  |
| Cc1n[nH]c(C)c1CCC(=O)N[C@@H]1CN(S(C)(=O)=O)C[C@H]1CN(C)C | 52.8% (inactive) |  |  |
| CCOC(=O)c1ccc(NC(=O)CCS(=O)(=O)c2ccc(C)cc2)cc1 | 3.65% (inactive) |  |  |
| CCNc1ncc(CN2CCN(c3cccc(C(F)(F)F)c3)CC2)cn1 |  |  | 11.2 µM (active) |
| CCc1ccc(NC(=O)c2cc(S(=O)(=O)NC3CCCCCC3)ccc2F)cc1 |  |  | 7.94 µM (active) |
| Oc1ccc(-c2nc(C3CC3)nc3c2CCN(Cc2cccc(F)c2)CC3)cc1 |  | inactive |  |
| COCCn1cc(CN2CCN(c3ccccc3F)CC2)ccc1=O | 15.5% (inactive) |  |  |
| O=C(Nc1ccccc1)[C@H]1CN2CCC1C[C@@H]2Cn1cc(CO)nn1 (stereo partly specified) |  | inactive [at 44.1 µM] |  |
| Cc1cn2nc(C(=O)N3CCC(NC(=O)c4ccc(C#N)cc4)CC3)cc2c(=O)[nH]1 | -37.5% (inactive) |  |  |
| COCC(=O)NC1CCC12CCN(S(=O)(=O)c1c(C)noc1C)CC2 (stereo unspecified) | -17.4% (inactive) |  |  |
| Cc1ccccc1CN1CCc2ncc(C(=O)NCCOc3ccccc3)n2CC1 | 10.2% [at 44.1 µM] (inactive) |  |  |
| COC[C@@H]1CN(C(=O)Cc2ccc(OC)cc2)C[C@H]1C(N)=O |  | inactive |  |
| COc1ccccc1OCCNC(=O)c1cn2ccnc(-c3ccc(C)cc3)c2n1 |  | inactive |  |
| NS(=O)(=O)c1ccc2nc(NC(=O)COc3ccccc3)sc2c1 |  | inactive |  |
| O=C(NCc1ccc(F)cc1)c1nc(-c2ccccc2)c2ccccn12 |  |  | 11.2 µM (active) |
| Cc1ccccc1CCNC(=O)C1CCN(c2nc3ccccc3nc2C(F)(F)F)CC1 | 18.8% (inactive) |  |  |
| Cc1ccc(NC(=O)N2CCc3[nH]c4ccc(F)cc4c3C2)cc1 | -6.6% (inactive) |  |  |
| Cc1nc2c(c(C)nn2-c2ccccc2)c(C)c1CCC(=O)NCCc1ccc(Cl)cc1 | 22.1% (inactive) |  |  |
| COc1ccc(S(=O)(=O)c2c(Nc3cccc(Cl)c3)sc(C(=O)c3ccccc3)c2N)cc1 |  |  | 8.91 µM (active) |
| O=C(Cn1nc2c(cc1=O)CCCC2)NC1CCN(C(=O)c2cc3ccccc3[nH]2)CC1 | -22.6% (inactive) |  |  |
| O=C(NCCC1CCN(C(=O)Nc2cc(F)ccc2F)CC1)c1cc(F)ccc1F | -15.6% (inactive) |  |  |
| Cc1ccc2oc3c(c(=O)c2c1)C(c1ccc([N+](=O)[O-])cc1)N(CCCN1CCOCC1)C3=O (stereo unspecified) |  |  | 10 µM (active) |
| Cc1cc(C)n(CC(=O)N2CC[C@@H]3CN(S(C)(=O)=O)[C@@H]3C2)n1 | 25.9% (inactive) |  |  |

| SMILES | activity, negative = inhibition | outcome | Potency |
| --- | --- | --- | --- |
| O=C(CSc1nccn1-c1ccc(F)cc1)Nc1cccc2ccccc12 | 14% (inactive) |  |  |
| Cc1ccc(C(=O)N2CCC(CCC(=O)NC3CCCCC3)CC2)cc1 | -9.5% (inactive) |  |  |
| CCNC(=O)N[C@H]1C[C@@H](Cc2cc(CC(C)C)on2)C1(C)C |  | inactive; activator [at 44.1 µM] |  |
| O=C(O)c1c(CNCc2cccc(F)c2)c2ccccc2n1Cc1ccccc1 | -17% (inactive) |  |  |
| COc1ccc2[nH]c(=O)c(CCC(=O)NCC(N)=O)cc2c1 | -22% (inactive) |  |  |
| Cc1ccc(CNC(=O)CCc2c(C)nc3c(c(C)nn3-c3ccccc3)c2C)cc1 | -16.4% (inactive) |  |  |
| COc1ccc(C(=O)Nc2ccc3nc(N4CCCCC4)cc(C)c3c2)cc1OC |  |  | 3.16 µM (active) |
| O=C([C@@H]1C[C@H](Oc2ccccc2)CN1C(=O)NC1CCCCC1)N1CCCC1 | -1.4% (inactive) |  |  |
| CCc1ccc(NC(=O)c2sc3nc4c(cc3c2N)CN(CC)CC4)cc1 |  |  | 11.2 µM (active) |
| O=C(Nc1ccc2ncnc(N3CCCCC3)c2c1)c1ccc2c(c1)OCO2 |  | inactive |  |
| CN(C)S(=O)(=O)N1CCC(Oc2ccc(C(=O)NC3(C)CC3)cc2)CC1 | -8.77% (inactive) |  |  |
| O=C1CC(c2noc(-c3ccc(F)c(Cl)c3)n2)CN1c1ccc(F)cc1 (stereo unspecified) | 28.5% (inactive) |  |  |
| C=CCCC(CN1CCCC1)Oc1cncc(C(=O)N2CCCC2)n1 (stereo unspecified) |  |  | 7.94 µM (active) |
| CCOc1ccc(C2C(C(=O)Nc3ccc(Cl)cc3)=C(C)Nc3nc(C(F)(F)F)nn32)cc1 (stereo unspecified) |  |  | 2.82 µM (active) |
| COc1ccccc1C(=O)N1CCCC(n2cc(-c3nc(-c4ccccc4)no3)nn2)C1 (stereo unspecified) | -20.6% (inactive) |  |  |
| CNc1ccc(OC2CCN(C(=O)NCCc3ccccc3)CC2)nc1 |  | inactive |  |
| O=C(O)CCC(=O)N1Cc2[nH]cnc2C[C@H]1c1nc(-c2ccc3ccccc3c2)no1 |  | inactive |  |
| O=C(N1CCCCCC1CN1CCOCC1)C1(c2ccccc2)CC1 (stereo unspecified) |  |  | 10 µM (active) |
| CC(=O)NC[C@@H]1C=C(C)[C@H](CC(=O)N2CCCC2)C[C@H]1C(C)C |  | inactive [at 44.1 µM] |  |
| Cc1ccc2c(c1)N(CC(=O)NCCCN1CCCCC1)C(=O)c1cccnc1O2 | 51.2% (inactive) |  |  |
| CCN1c2cc(C(=O)NCc3ccc(OC)cc3OC)ccc2C(=O)N2CCCCCC21 (stereo unspecified) |  |  | 4.47 µM (active) |
| CCC(CC)C(=O)N[C@H]1C[C@@H](Cc2cc(COc3ccccc3)on2)C1(C)C |  | inactive [at 44.1 µM] |  |
| CCOc1ccc(C(=O)c2cn(Cc3ccccc3OC)c3ccc(F)cc3c2=O)cc1 |  |  | 10 µM (active) |

| SMILES | activity, negative = inhibition | outcome | Potency |
| --- | --- | --- | --- |
| COc1ccccc1C(=O)NCCn1cc(SCc2ccccc2Cl)c2ccccc21 |  |  | 3.98 µM (active) |
| O=C(CCc1ccccc1)N1CCCCCC1c1nc(-c2ccccc2)no1 (stereo unspecified) | -10.1% (inactive) |  |  |
| COc1ccc(CC(=O)NC[C@@H]2C=C(C)[C@H](Cc3nc4ccncc4[nH]3)C[C@H]2C(C)C)cc1 |  | inactive |  |
| Cc1ccc(N2Cc3c(NCCCOC(C)C)ncnc3N(C)CC2=O)cc1 | -0.704% (inactive) |  |  |
| Cc1ccc(OCCSc2nc3ccc(NC(=O)COc4ccc(C)cc4)cc3s2)cc1 | 5.02% (inactive) |  |  |
| COc1ccc(O[C@H]2COCCN(Cc3nccn3C)C2)cc1 |  | inactive [at 44.1 µM] |  |
| COc1ccccc1-c1cc(-c2cn[nH]c2)c2cncn2c1 |  |  | 12.6 µM (active) |
| CCC(C(=O)Nc1ccc2c(c1)CN(Cc1cc(F)cc(F)c1)C(=O)CO2)c1ccccc1 (stereo unspecified) |  |  | 6.31 µM (active) |
| COCc1cn([C@H]2CO[C@H]3[C@@H]2OC[C@H]3OC(=O)Nc2cccc(C#N)c2)nn1 |  | inactive [at 44.1 µM] |  |
| COc1ccc(CCC(=O)N2CCC(Cc3nncn3C(C)C)C2)cc1 (stereo unspecified) | -17.8% (inactive) |  |  |
| COc1ccc(S(=O)(=O)N[C@H]2C[C@H]3C(=O)NC[C@@H](CCC(=O)N4CCc5ccccc54)N3C2)cc1 | -28.7% (inactive) |  |  |
| C#CCOc1ccc(C2CC(=O)Nc3c2c(C)nn3-c2nc(C)cc(C)n2)cc1 (stereo unspecified) | -28.9% (inactive) |  |  |
| N#Cc1ccc(OCC2CN(Cc3c[nH]c4ccccc34)C(=O)c3c(ccnc3-c3ccc(OCC(=O)O)cc3)O2)cc1 (stereo unspecified) |  | inactive |  |
| CC(=O)N1CCN(Cc2cc(F)ccc2Cl)CC(O)C1 (stereo unspecified) | 19.5% (inactive) |  |  |
| CC(C)c1cc(C(=O)NCc2cccnc2Oc2ccc(F)cc2F)on1 |  | inactive |  |
| Cc1ccc(C(=O)Nc2ccc3c(N4CCCCC4)ncnc3c2)s1 |  |  | 5.01 µM (active) |
| O=C(Nc1ccc(F)cc1F)N1CCC2(CC1)SCC(=O)N2c1ccc(Cl)cc1 |  | inactive |  |
| COc1ccc(-c2ccnc3nc(CC(C)C)nn23)c(F)c1 | -29.2% (inactive) |  |  |
| O=C(NCc1ccc(F)cc1)N1CCCC(Cc2noc(-c3ccncc3)n2)C1 (stereo unspecified) |  | inactive |  |
| COc1ccc(CN2C[C@H]3CN(Cc4ccccc4)CCN3C2=O)cc1 |  | inactive [at 44.1 µM] |  |
| CC(=O)N1CCN(Cc2ccc(C(F)(F)F)c(F)c2)CC(O)C1 (stereo unspecified) | -0.88% (inactive) |  |  |
| C=CCN(C)C(=O)C[C@@H]1c2nc(NC(=O)c3ccc(C(C)(C)C)cc3)sc2C[C@@H]2[C@](C)(CO)[C@H](O)CC[C@]21C |  |  | 3.98 µM (active) |
